The list is not random: actives were taken first. Their share in the collection is about 4.6%.
D1 antag: blocks dopamine activation of the human D1 receptor. HEK293 TREx D1 cells, calcium flux, dopamine EC80; hits give low values. hit rate 3.2% among 360,000. AID 504652. P21728. activity change, negative = inhibition, % at 10 µM; in the data active = activity change below about -30%
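Inducible Hek293 Trex D1 cells (tetracycline, overnight, 30 C). Calcium dye 30–90 min RT. Antagonist mode: EC80 dopamine added after 180 s compound read.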
D1 ag: agonists of human D1 dopamine receptor | hit rate 1% among 360,000 | activation, % at 2 µM | AID 504660 | HEK293 T-REx D1 cells, calcium flux, agonist mode
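Inducible HEK293 T-REx D1 cells, force-coupled to calcium signalling, were plated at 4000 cells/well with tetracycline and held overnight at 30 C. After no-wash calcium dye loading, compound-evoked calcium rise over 180 s flagged agonists.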
TRHR ag: activates the human TRH receptor. P34981. TRHR cells, calcium flux fluo-8, FDSS agonist mode. activation, % at 2 µM. hit rate 0.18% among 360,000
Target sequence (P34981 whole entry, looked up): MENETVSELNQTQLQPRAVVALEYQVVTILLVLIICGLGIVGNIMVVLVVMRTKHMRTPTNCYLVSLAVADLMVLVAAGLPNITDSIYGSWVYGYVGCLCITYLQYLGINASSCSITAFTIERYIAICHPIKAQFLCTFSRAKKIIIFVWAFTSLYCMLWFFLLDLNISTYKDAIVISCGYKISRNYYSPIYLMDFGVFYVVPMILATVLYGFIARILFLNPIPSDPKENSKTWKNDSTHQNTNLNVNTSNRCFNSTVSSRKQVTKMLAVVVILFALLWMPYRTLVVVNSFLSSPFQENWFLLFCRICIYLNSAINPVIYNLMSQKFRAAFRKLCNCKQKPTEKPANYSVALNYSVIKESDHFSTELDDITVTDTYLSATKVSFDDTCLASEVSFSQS
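Read-out: compound-evoked intracellular calcium rise in TRHR cells, fluo-8 dye, kinetic FDSS fluorescence at 1 s/cycle following a 10-cycle baseline. Cells cultured overnight before dye loading (30 min–1.5 h, RT).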
TRHR PAM: allosteric enhancers of human TRH receptor. TRHR cells, fluo-8 calcium fluorescence, EC20 TRH enhancement. hit rate 0.66% among 360,000. enhancement, % at 2 µM. P34981; in the data active = enhancement above about 30%
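TRHR-expressing cells loaded with fluo-8 calcium dye were read kinetically (ex 480/em 530) during compound addition, then stimulated with an EC20 of TRH (10 nM final). Enhancement of the Gq-mediated intracellular calcium response was scored.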
D1 potentiator: potentiators of human D1 dopamine receptor. P21728. HEK293 TREx D1 cells, calcium flux, dopamine EC20 potentiation. potentiation, % at 10 µM. hit rate 0.036% among 360,000; in the data active = potentiation above about 30%
Each line names hits and unclear results; the compound was inactive in the other large screens; ! = a repeat was not active. Cut-off read from the data, not from the text of the source, unless noted: active = activation above about 30%; inactive = the rest.

Oc1ccccc1Nc1nc(NCc2ccco2)c2ccccc2n1	none
COc1ccc(-n2nc3c(c2NC(=O)COc2ccccc2F)CS(=O)(=O)C3)cc1	D1 antag -37.6
Cc1csc2c(N3CCN(C(=S)Nc4ccc(F)cc4F)CC3)ncnc12	D1 antag -42, D1 ag 40
O=C(COC(=O)c1ccc([N+](=O)[O-])o1)Nc1cccc(S(=O)(=O)N2CCCCC2)c1	D1 antag -31
COc1cccc(C(=O)Nc2nc3nc(C)c(Cc4ccccc4)c(=O)n3[nH]2)c1	none
CC(=O)Nc1ccc(OCC(O)CN2CCN(S(=O)(=O)c3ccc(NC(C)=O)cc3)CC2)cc1 (stereo not given)	D1 antag -34
CCOc1ccc(NC(=O)CN(C)C(=O)c2cc(-c3cccs3)nn2-c2ccccc2)cc1OCC	D1 antag -57.0
CCc1nc(SCC(=O)Nc2ccnc3ccccc23)n[nH]1	D1 antag -45.6
CCCc1nc(SCc2cc(=O)c3ccc(C)c(C)c3[nH]2)n[nH]1	none
O=C1CCC2CCCCC2(O)O1 (stereo not given)	TRHR PAM 33.4
CC1CC1C(=O)OCc1cc(=O)n2cc(Br)ccc2n1 (stereo not given)	TRHR PAM 34.2
COc1ccc(CC2(C)OC(c3ccccc3)=NN2C(C)=O)cc1 (stereo not given)	D1 antag -42
COc1ccccc1/C=C/CN1CCC(n2nccc2NC(=O)CCc2ccccc2)CC1	D1 ag 31
Cc1ccc2oc(C(=O)NCc3ccc(S(N)(=O)=O)cc3)cc(=O)c2c1	none
O=C(NCCc1ccccc1)c1cc2sccc2n1Cc1ccc(F)cc1	D1 antag -31
C=CCn1c(N)cc(=O)nc1SC(C)C(=O)Nc1ccc(C(=O)OCC)cc1 (stereo not given)	D1 antag -35
CNC(=S)N/N=C1\C(=O)c2cccc3cccc1c23	D1 antag -46
CCOCCc1nn2c(=O)cc(COC(=O)c3ccccc3NC(=O)CC(C)C)nc2s1	none
CC1CCc2[nH]nc(C(=O)O)c2C1 (stereo not given)	D1 antag -47
COc1ccc(C(=O)NC2CC2)cc1OC1CCN(Cc2ccc(Cl)cc2)CC1	D1 antag -58
O=C(N/N=C/C(c1ccccc1)c1ccccc1)c1ccccc1F	none
Cc1cc(C)c(NC(=O)CN2C(=O)c3cccnc3Oc3ccc(C)cc32)c(C)c1	none
COc1ccc(NC(=O)C(NS(=O)(=O)c2cccc3nsnc23)c2ccccc2)cc1 (stereo not given)	none
CC(C)CCOCC(=O)Oc1ccccc1C(=O)O	TRHR PAM 30.0
Clc1ccc(Cn2c(/C=C/c3ccco3)nc3ccccc32)cc1	none
CC(C)(C)C(=O)NC(=S)NNC(=O)c1sc2ccccc2c1Cl	D1 ag 446, D1 potentiator 56
O=C(Nc1ccccc1C(=O)NCCN1CCOCC1)c1ccc(Cl)cc1Cl	D1 antag -31
COc1ccc(-c2cccc(NS(=O)(=O)c3ccc(NC(C)=O)cc3)c2)nn1	none
Cc1cc(C)n2c(SCC(=O)NCc3ccco3)nnc2n1	D1 antag -59
CCOc1ccc(/C=N/NC(=O)Cc2csc(Nc3cccc(C(F)(F)F)c3)n2)c(OCC)c1	D1 antag -32.4
Cc1ccc(C(=O)NCCCNC(=O)c2ccco2)cc1	none
CC(C)(C)c1ccc(C(=O)NCCOc2ccccc2F)cc1	none
CCOc1ccccc1-n1nnc(-c2nsc(NC(=O)c3ccc(C)cc3)n2)c1C	none
CCOCc1c(C(=O)OCC(=O)Nc2ccccc2C(N)=O)oc2ccccc12	none
Cc1ccc(NC(=O)NCCN2CCN(c3ccccc3)CC2)cc1Cl	none
CC(=O)Nc1ccc(NC(=O)COc2ccc(-c3ccc(C#N)cc3)cc2)cc1	none
Cc1ccc(NC(=O)C(=O)NCC(c2cccnc2)N2CCN(C)CC2)cc1C (stereo not given)	none
O=C(Nc1ccc(C(=O)c2ccccc2)cc1)c1ccccc1	none
Cc1cnc2c(c1SCC(=O)N(C)c1ccccc1)c(=O)n(C)c(=O)n2C	none (no result: D1 antag)
Cc1cccc(NC(=O)CSC2=NN3CCCC(=O)N=C3S2)c1C	D1 antag -32.8
COc1ccccc1CNC(=O)CCNS(=O)(=O)c1ccc2c(c1)oc(=O)n2C	D1 antag -36.1!
O=C(Nc1ccc(Cl)cc1)Nc1ccc(S(=O)(=O)Nc2ncccn2)cc1	D1 antag -60
Cc1ccc(C2=NN(S(C)(=O)=O)C(c3cccs3)C2)cc1 (stereo not given)	D1 antag -48
Cc1sc2ncn(CC(=O)N(C)c3ccc(C(C)C)cc3)c(=O)c2c1S(=O)(=O)N1CCC(C)CC1	none
COc1ccc(S(=O)(=O)NCCc2cn3ccsc3n2)cc1	D1 antag -44.7
CC(=O)c1cccc(CN2CCCC(C(=O)Nc3ccc(-c4ccco4)cc3)C2)c1 (stereo not given)	D1 antag -46
Cc1cc(C)cc(-n2ccnc2SCC(=O)Nc2ccccc2F)c1	none
O=c1oc2c(CN3CCOCC3)c(O)ccc2cc1-c1ccc(Cl)cc1	none
O=C(CNCC1CCCCC1)Nc1ccc(OC(F)(F)F)cc1	D1 antag -42, D1 ag 93
CCOc1ccc(-c2cn3c(n2)sc2cc(C(=O)NCCC4=CCCCC4)ccc23)cc1	none
COc1ccc(NC(=O)c2cccc(N3C(=O)C4C5CCC(C5)C4C3=O)c2)cc1 (stereo not given)	D1 antag -80
COc1ccc(OC)c(S(=O)(=O)N2CCC(C(=O)N3CCN(Cc4ccccc4)CC3)CC2)c1	none
O=C1C(=O)N(C2CCN(S(=O)(=O)c3ccc(F)cc3)CC2)CCN1Cc1ccccc1	none
COc1ccccc1NC(=O)C(OC(=O)CNC(=O)c1ccccc1)c1ccccc1 (stereo not given)	none
COc1ccc(CN2CC(C(=O)NCCc3ccc(C)cc3)CC2=O)cc1 (stereo not given)	D1 antag -47.4
Cn1nc(C(=O)NCc2ccccc2)c2ccccc2c1=O	none
COc1ccc(C(=O)NCc2nnc(SCC(=O)Nc3ccccc3)n2-c2ccccc2)cc1	none
COc1ccc(C(=O)COC(=O)CCN2C(=O)C3CC=CCC3C2=O)c(OC)c1 (stereo not given)	none
Cc1ccc(NC(=O)CCNC(=O)c2ccc(Br)cc2)cc1S(=O)(=O)N1CCOCC1	none
Cc1cc(C)c(NC(=O)C2CCN(C(=O)N3CCOc4ccccc43)CC2)c(C)c1	none
COc1ccccc1-c1nnc(SCC(=O)NC2CC2)n1C	D1 antag -59 (no result: D1 potentiator)
CCCc1c(NC(=O)Nc2ccc(F)cc2)cnn1-c1ccccc1	D1 antag -46
C/C=C(\C)CN1CCC(Oc2cc(C(=O)NC3CC3)ccc2OC)CC1	none
Cc1ccc(OCc2cc(C(=O)NC(C)Cc3cnccn3)no2)cc1C (stereo not given)	D1 antag -40
COc1cc(NC(=O)CCc2c(C)nc3cc(-c4ccccc4)nn3c2C)cc(OC)c1OC	none
O=C(NNS(=O)(=O)c1ccc(F)cc1)c1sccc1-n1cccc1	none
O=C(/C=C/c1ccc(Cl)cc1Cl)Nc1cccc(S(=O)(=O)NC2=NCCC2)c1	D1 antag -31
C=Cc1ncc(OC)c2c1[nH]c1ccccc12	D1 antag -55.2
Cc1ccc(NC(=O)c2cc(S(=O)(=O)N3CCc4ccccc43)cn2C)cc1C	D1 antag -45
COc1ccc(N2CCN(S(=O)(=O)CCNC(=O)c3ccc(C(F)(F)F)cc3)CC2)cc1	none
CC(=O)Nc1ccc(SC[C@H](Cc2ccccc2)N2CCN(CCc3ccccc3)CCC2=O)cc1	D1 antag -33
O=C(Cn1cnc2ccccc2c1=O)c1ccccc1	none
